Where a name gives a salt, the structure may show the parent alone. ± gives the standard deviation or the standard deviation of the averaged measurements.
What was measured:
Conditions in all cases: 25 µM; exposure: 24-48 hpf
[1] = system: Danio rerio Tg(wt1b:EGFP) embryo, pronephros; assay: glomerular separation, fold change vs DMSO control; higher = glomeruli further apart (abnormal)
Method in brief: (§1)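 Dechorionated Tg(wt1b:EGFP) zebrafish embryos were kept from 24 to 48 hpf at 28.5°C in HEPES-buffered E3 containing 0.003% PTU, 0.5% DMSO and 25 μM compound. The pronephroi were then imaged from the dorsal side in agarose-filled 96-well plates at 470 nm with 10 z-slices, and 16 reference points were placed by hand on maximum projections in Fiji so that a macro could calculate distances and angles. Values lying more than 2 SD from the mean of a feature were discarded. Every feature is given as a fold change against the mean of DMSO-treated embryos from the same day.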

[2] = system: Danio rerio Tg(wt1b:EGFP) embryo, pronephros; assay: glomerular width (mean of left and right), fold change vs DMSO control; higher = wider glomerulus
Method in brief: as §1

[3] = system: Danio rerio Tg(wt1b:EGFP) embryo, pronephros; assay: fraction of imaged embryos annotated as normal kidney; higher = less nephrotoxic; extreme values may be limits of the assay
Method in brief: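 Embryos of the Tg(wt1b:EGFP) zebrafish line were dechorionated and held in 12-well plates with 25 μM compound in 0.5% DMSO and 5 mM HEPES-buffered E3 containing 0.003% PTU, from 24 to 48 hpf at 28.5°C. Larvae were then anaesthetised with tricaine, set dorsal side up in agarose-filled 96-well plates, and their pronephroi imaged by widefield fluorescence at 470 nm over 10 z-slices. Each value is the fraction of embryos per treatment placed in the normal-kidney category after manual annotation of maximum projections.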

[4] = system: Danio rerio Tg(wt1b:EGFP) embryo, pronephros; assay: pronephric angle neck segment to proximal convoluted tubule (mean of left and right), fold change vs DMSO control; higher = larger pronephric angle
Method in brief: as §1

SMILES	glomerular separation [1]	glomerular width [2]	fraction of imaged embryos annotated as normal kidney [3]	pronephric angle neck segment [4]
CC[C@H](C)[C@H](N)C1=N[C@H](C(=O)N[C@@H](CC(C)C)C(=O)N[C@H](CCC(=O)O)C(=O)N[C@H](C(=O)N[C@H]2CCCCNC(=O)[C@H](CC(N)=O)NC(=O)[C@@H](CC(=O)O)NC(=O)[C@H](Cc3cnc[nH]3)NC(=O)[C@@H](Cc3ccccc3)NC(=O)[C@H]([C@@H](C)CC)NC(=O)[C@@H](CCCN)NC2=O)[C@@H](C)CC)CS1 [Bacitracin]	0.822 ± 0.28	0.912 ± 0.019	1	1.01 ± 0.013
CCCSc1ccc2[nH]c(NC(=O)OC)nc2c1 [Albendazole]	3.72 ± 1.5	0.591 ± 0.025	0	1.97 ± 0.07
COc1cc(N)c(Cl)cc1C(=O)NC1CCN(CCCOc2ccc(F)cc2)CC1OC (configuration not stated) [Cisapride]	1.09 ± 0.39	1.066 ± 0.0076	0.583	0.992 ± 0.071
Nc1ncn(C2OC(CO)C(O)C2O)c(=O)n1 (configuration not stated) [Azacytidine-5]	0.981 ± 0.4	0.979 ± 0.017	1	1.02 ± 0.031
OC(CCN1CCCCC1)(c1ccccc1)c1ccccc1 [Pridinol methanesulfonate salt]	0.797 ± 0.22	1.02 ± 0.06	1	0.986 ± 0.089
NS(=O)(=O)c1cc2c(cc1Cl)N=CNS2(=O)=O [Chlorothiazide]	0.855 ± 0.11	1.07 ± 0.043	0.75	0.99 ± 0.057
CCc1c(C)[nH]c2c1C(=O)C(CN1CCOCC1)CC2 (configuration not stated) [Molindone hydrochloride]	0.897 ± 0.23	1 ± 0.018	0.833	0.956 ± 0.0018
CCCc1nc(C)c2c(=O)nc(-c3cc(S(=O)(=O)N4CCN(CC)CC4)ccc3OCC)[nH]n12 [Vardenafil]	1.24 ± 0.46	1.02 ± 0.021	0.667	0.981 ± 0.041
NCCCC[C@H](N[C@@H](CCc1ccccc1)C(=O)O)C(=O)N1CCC[C@H]1C(=O)O [Lisinopril]	1.16 ± 0.32	0.998 ± 0.058	0.833	1.02 ± 0.032
CCCCCNC(=N)N/N=C/c1c[nH]c2ccc(OC)cc12 [Tegaserod maleate]	1.26 ± 0.31	0.997 ± 0.032	0.7	0.963 ± 0.048
CN[C@@H]1[C@H](O[C@H]2[C@H](O[C@H]3[C@H](O)[C@@H](O)[C@H](NC(=N)N)[C@@H](O)[C@@H]3NC(=N)N)O[C@@H](C)[C@]2(O)CO)O[C@@H](CO)[C@H](O)[C@H]1O [Dihydrostreptomycin sulfate]	0.844 ± 0.18	1.0469 ± 0.00096	0.667	0.975 ± 0.048
CN1CCCC(n2nc(Cc3ccc(Cl)cc3)c3ccccc3c2=O)CC1 (configuration not stated) [Azelastine hydrochloride]	0.737 ± 0.21	0.885 ± 0.04	1	1.11 ± 0.024
CN1CCCC(CC2c3ccccc3Sc3ccccc32)C1 (configuration not stated) [Metixene hydrochloride]	0.961 ± 0.25	1 ± 0.021	1	0.953 ± 0.044
OC(CCCN1CCCCC1)(c1ccccc1)c1ccccc1 [Diphenidol hydrochloride]	0.854 ± 0.23	1.1 ± 0.11	0.833	1.06 ± 0.02
CC[C@H]1OC(=O)[C@H](C)[C@@H](O[C@H]2C[C@@](C)(OC)[C@@H](O)[C@H](C)O2)[C@H](C)[C@@H](O[C@@H]2O[C@H](C)C[C@H](N(C)C)[C@H]2O)[C@](C)(OC)C[C@@H](C)C(=O)[C@H](C)[C@@H](O)[C@]1(C)O [Clarithromycin]	0.802 ± 0.28	0.909 ± 0.043	1	1.06 ± 0.039
Nc1nc(/C(=C/CC(=O)O)C(=O)N[C@@H]2C(=O)N3C(C(=O)O)=CCS[C@H]23)cs1 [Ceftibuten]	0.515 ± 0.17	1.016 ± 0.0039	1	0.963 ± 0.019
Nc1ccc(S(=O)(=O)Nc2ccccn2)cc1 [Sulfapyridine]	0.906 ± 0.35	1.07 ± 0.03	0.75	1 ± 0.083
NNC(=O)c1ccncc1 [Isoniazid]	0.891 ± 0.099	1.09 ± 0.032	1	0.978 ± 0.02
COc1ccccc1Oc1c(NS(=O)(=O)c2ccc(C(C)(C)C)cc2)nc(-c2ncccn2)nc1OCCO [Bosentan]	1.19 ± 0.5	1.02 ± 0.034	0.833	1.03 ± 0.029
Cc1cn([C@H]2C=C[C@@H](CO)O2)c(=O)[nH]c1=O [Stavudine]	0.929 ± 0.3	0.874 ± 0.0014	1	0.9729 ± 0.00098
Cc1ccnc(NS(=O)(=O)c2ccc(N)cc2)n1 [Sulfamerazine]	0.775 ± 0.22	1.03 ± 0.011	0.909	0.974 ± 0.085
CN(C)CCCN1c2ccccc2Sc2ccccc21 [Promazine hydrochloride]	1.25 ± 0.35	1.044 ± 0.0041	0.75	0.962 ± 0.047
N#Cc1cc(NC(=O)C(=O)O)c(Cl)c(NC(=O)C(=O)O)c1 [Lodoxamide]	1.24 ± 0.55	0.9808 ± 0.0037	0.917	1.05 ± 0.059
CC(=O)O[C@@]12CO[C@@H]1C[C@H](O)[C@@]1(C)C(=O)[C@H](O)C3=C(C)[C@@H](OC(=O)[C@H](O)[C@@H](NC(=O)OC(C)(C)C)c4ccccc4)C[C@@](O)([C@@H](OC(=O)c4ccccc4)[C@H]21)C3(C)C [Docetaxel]	1.11 ± 0.48	0.978 ± 0.051	0.917	1.007 ± 0.0081
CCN(CC)CCOC(=O)C(c1ccccc1)c1ccccc1 [Adiphenine hydrochloride]	1.14 ± 0.47	0.979 ± 0.026	0.917	0.98401 ± 0.00017
COc1ccc(C(=O)c2ccccc2)c(O)c1 [Oxybenzone]	0.878 ± 0.34	1.09 ± 0.026	0.833	1.03 ± 0.02
C#Cc1cccc(Nc2ncnc3cc(OCCOC)c(OCCOC)cc23)c1 [Erlotinib]	0.768 ± 0.23	1.05 ± 0.03	0.833	0.994 ± 0.031

SMILES	glomerular separation [1]	glomerular width [2]	fraction of imaged embryos annotated as normal kidney [3]	pronephric angle neck segment [4]
O=C(O)c1cccnc1 [Niacin]	0.706 ± 0.25	1.04 ± 0.063	0.917	0.992 ± 0.032
CCCCC(=O)N(Cc1ccc(-c2ccccc2-c2nnn[nH]2)cc1)[C@H](C(=O)O)C(C)C [Valsartan]	0.756 ± 0.22	1.09 ± 0.026	1	0.991 ± 0.021
O=C(OCCOCCO)c1ccccc1Nc1cccc(C(F)(F)F)c1 [Etofenamate]	3.04 ± 0.95	0.684 ± 0.026	0	1.75 ± 0.018
CC(=O)O[C@H]1C[C@@]2(C)[C@@H](C[C@@H](O)[C@H]3[C@@]4(C)CC[C@@H](O)[C@@H](C)[C@@H]4CC[C@@]32C)/C1=C(\CCC=C(C)C)C(=O)O [Fusidic acid sodium salt]	0.853 ± 0.16	1.06 ± 0.025	1	1.02 ± 0.014
CC(C)CC(=O)N[C@H](C(=O)N[C@H](C(=O)N[C@@H](CC(C)C)[C@@H](O)CC(=O)N[C@@H](C)C(=O)N[C@@H](CC(C)C)[C@@H](O)CC(=O)O)C(C)C)C(C)C [Pepstatin A]	0.947 ± 0.11	1.03 ± 0.012	0.818	1.01 ± 0.041
Cc1cccc(Nc2ccccc2C(=O)O)c1C [Mefenamic acid]	5.08 ± 1.4	0.617 ± 0.064	0	1.63 ± 0.059
CC1CNc2c(cccc2S(=O)(=O)N[C@@H](CCCNC(=N)N)C(=O)N2CC[C@@H](C)C[C@@H]2C(=O)O)C1 (some centres not stated) [Argatroban]	1.4 ± 1	0.949 ± 0.041	0.909	0.997 ± 0.04
CNc1ncnc2c1ncn2[C@@H]1O[C@H](CO)[C@@H](O)[C@H]1O [N6-methyladenosine]	0.849 ± 0.21	1.05 ± 0.029	1	1.01 ± 0.065
CCCCN1CCCCC1C(=O)Nc1c(C)cccc1C (configuration not stated) [Bupivacaine hydrochloride]	1.23 ± 0.54	0.946 ± 0.021	0.667	1.01 ± 0.13
CC(C(=O)O)c1ccc(C(=O)c2ccccc2)s1 (configuration not stated) [Tiaprofenic acid]	1.58 ± 0.4	1.07 ± 0.067	0.667	1.03 ± 0.015
O=C(CCCCC(=O)Nc1c(I)cc(I)c(C(=O)O)c1I)Nc1c(I)cc(I)c(C(=O)O)c1I [Iodipamide]	0.857 ± 0.54	1.05 ± 0.076	0.75	1.0067 ± 0.00076
COc1nc(N)nc2c1ncn2[C@@H]1O[C@H](CO)[C@@H](O)[C@@H]1O [Nelarabine]	0.929 ± 0.39	0.992 ± 0.058	0.727	0.984 ± 0.073
Nc1ccccc1S(N)(=O)=O [2-Aminobenzenesulfonamide]	0.99 ± 0.24	1.02 ± 0.072	0.917	1.052 ± 0.00059
O=C1OC(CN2CCOCC2)CN1/N=C/c1ccc([N+](=O)[O-])o1 (configuration not stated) [Furaltadone hydrochloride]	0.859 ± 0.33	1.1 ± 0.021	0.75	0.995 ± 0.015
CN(C)/N=N/c1[nH]cnc1C(N)=O [Dacarbazine]	0.922 ± 0.21	0.991 ± 0.037	1	0.997 ± 0.06
CC(C)(O/N=C(\C(=O)N[C@@H]1C(=O)N2C(C(=O)[O-])=C(C[n+]3ccccc3)CS[C@H]12)c1csc(N)n1)C(=O)O [Ceftazidime pentahydrate]	0.761 ± 0.12	0.993 ± 0.046	1	0.961 ± 0.018
CC1(C)O[C@@H]2[C@@H](CO[C@@]3(COS(N)(=O)=O)OC(C)(C)O[C@@H]23)O1 [Topiramate]	1.18 ± 0.51	1.086 ± 0.0046	0.583	1 ± 0.025
OCc1cc(C(O)CNCCCCCCOCCCCc2ccccc2)ccc1O (configuration not stated) [Salmeterol]	5.53 ± 1.4	0.665 ± 0.017	0	1.65 ± 0.087
Cn1c(=O)c2c(ncn2C)n(C)c1=O [Caffeine]	0.852 ± 0.19	0.921 ± 0.018	0.9	1.05 ± 0.099
COc1cccc(OC)c1C(=O)N[C@@H]1C(=O)N2[C@@H]1SC(C)(C)[C@@H]2C(=O)O [Methicillin sodium]	1.21 ± 0.55	1.05 ± 0.057	0.5	1 ± 0.037
c1ccc(CNc2ncnc3nc[nH]c23)cc1 [Aminopurine, 6-benzyl]	1.17 ± 0.43	1.01 ± 0.042	0.667	1.02 ± 0.019
NS(=O)(=O)c1cc2c(cc1C(F)(F)F)NCNS2(=O)=O [Hydroflumethiazide]	0.97 ± 0.25	1.07 ± 0.035	0.727	1.04 ± 0.14
C[C@H](Cc1cc2c(c(C(N)=O)c1)N(CCCO)CC2)NCCOc1ccccc1OCC(F)(F)F [Silodosin]	0.726 ± 0.14	0.985 ± 0.067	0.917	0.992 ± 0.028
CC(C(=O)O)c1ccc(N2Cc3ccccc3C2=O)cc1 (configuration not stated) [Indoprofen]	2.27 ± 0.52	0.658 ± 0.069	0.2	1.3 ± 0.1
CCN(CC)CCNc1ccc(CO)c2sc3ccccc3c(=O)c12 [Hycanthone]	1.12 ± 0.27	0.968 ± 0.052	0.833	0.977 ± 0.059
NC1CCN(c2c(F)cc3c(=O)c(C(=O)O)cn(C4CC4)c3c2Cl)C1 (configuration not stated) [Clinafloxacin]	1.2 ± 0.45	1.03 ± 0.087	1	0.962 ± 0.038

From the supplement of paper PMC7366291
